# Screens as filed in PubChem.
# The list is not random: actives were taken first. Their share in the collection is about 19%.
# ELG1 DNA repair = inhibitors of ELG1-dependent DNA repair in HEK293T cells; Potency, µM (series often up to 46.1 µM), usual class: inhibitors; HEK293T ELG1-luciferase reporter, luminescence, 16 h; DNA damage induced by 5-fluorouridine; 330,000 compounds, 2.3% hits; further: nearly all actives have a fitted effect of over 55% in size
#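 Cells (2,000 per well) received 5-fluorouridine plus test compound or DMSO and were incubated 16 hr at 37 °C, 5% CO2. Luciferase activity was read by luminescence 30 min after ONE-Glo addition; signal suppression marked inhibition of damage-induced ELG1 function.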
# DT40 TDP1 no CPT = qHTS for Inhibitors of human tyrosyl-DNA phosphodiesterase 1 (TDP1): qHTS in cells in absence of CPT; DT40 Tdp1-/- hTDP1 cells, no CPT, ATP luminescence, 48 h; Potency, µM (titrated, usually from 46.2 µM), hits mostly inhibitors; 420,000 compounds, 15% hits; further: nearly all actives have a fitted effect of over 55% in size
#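 Readout: luminescence from CellTiter-Glo after 30 min in the dark at RT. Cells: DT40 Tdp1-/- with stable hTDP1, 400/well. Exposure: compounds alone, ≥48 hr, 37 °C.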
# HT1080 IDH1KD tx = kills HT-1080 cells with IDH1 knockdown; HT-1080 IDH1 knockdown viability, ATP luminescence, 48 h; Potency, µM (highest dose often 46.1 µM), most hits filed as cytotoxic; 360,000 compounds, 2% hits; AID 686971
#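 Cytotoxicity counter-line: IDH1KD HT-1080, 48 h, CellTiter-Glo. Curves classed by r2, magnitude and activity.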
# HT1080-NT tox = kills 2HG-producing HT-1080-NT fibrosarcoma cells | 360,000 compounds, 1.6% hits | Potency, µM (highest dose often 46.1 µM), hits mostly cytotoxic | HT-1080-NT fibrosarcoma viability, CellTiter-Glo ATP luminescence, 48 h;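 further: NT is the 2HG producing partner of a matched IDH1 knockdown line; nearly all actives have a fitted effect of over 55% in size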
#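 Toxicity toward the 2HG-producing NT line was scored as %Activity, normalised to DMSO and no-cell wells, from CellTiter-Glo luminescence after 48 hours' treatment.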
# DT40 TDP1 CPT = growth inhibition of DT40 Tdp1-/-;hTDP1 cells with camptothecin (screen for TDP1 inhibitors); Potency, µM (titrated, usually from 46.2 µM), usual class: inhibitors; AID 686979; chicken DT40 Tdp1-/-;hTDP1 cells + 20 nM CPT, ATP luminescence, 48 h; 420,000 compounds, 12% hits; further: nearly all actives have a fitted effect of over 55% in size
#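 Chicken DT40 Tdp1-/- cells stably complemented with human TDP1 were seeded at 400 cells/well in medium containing 20 nM camptothecin, exposed to pin-transferred compounds, and grown at 37 °C for at least 48 hr. Viability was read as ATP luminescence.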
# IL1B secr inh = inhibitors of inflammasome signaling (IL-1 beta secretion) | THP-1 LPS/ATP IL-1B secretion, AlphaLISA, 16 h; stronger effect = lower value | activity change, % at 57.5 µM | 360,000 compounds, 4.7% hits | AID 743279; in the data active means activity change below about -50%; inconclusive means mostly about -30% to -49%
#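 THP-1 cells pretreated 1 hr with compounds (up to 57.5 uM final), then stimulated with LPS (250 ng/mL final) plus ATP (1.25 mM final); secreted IL-1B measured by AlphaLISA after 16 hr, decreased signal indicating inhibition.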
# A number is an active result; i = inactive; ? = inconclusive; nt = not tested or not shown; ! = not active in a repeat; [ ] = remark or other dose. Unless noted, the call rests on the fitted dose curve; in most records, active means well fitted curve in the direction sought with a large enough effect; inconclusive means small, poorly fitted or top-dose-only effect, or another doubt; inactive means no such curve, though single readings can be large; an effect the other way counts as inactive or inconclusive.
SMILES,ELG1 DNA repair,DT40 TDP1 no CPT,HT1080 IDH1KD tx,HT1080-NT tox,DT40 TDP1 CPT,IL1B secr inh
CCOc1ccccc1NC(=O)CSc1nnc(N)s1,nt,i,nt,nt,i,nt
COC(=O)c1cccc(CSc2nc3ccccc3[nH]2)c1,?,16.4µM,i,i,?,i
C[C@H](NC(N)=O)C(=O)OCC(=O)NCc1cccs1,i,i,i,i,i,i
COc1ccc(-c2cc(=O)c3ccccc3o2)cc1OC,nt,15µM,nt,nt,?,nt
O=[N+]([O-])c1ccc(N2CCCCCC2)c([N+](=O)[O-])c1,i,i,i,i,i,i
Oc1c(C(c2cccs2)N2CCN(c3cccc(Cl)c3)CC2)sc2ncnn12 (stereo not given),i,23µM,i,i,?,?
C[C@H](N=C(NC#N)Nc1ccncc1)C(C)(C)C,nt,?,nt,nt,i,nt
CN(CCC1CCCCO1)C(=O)c1cc(COc2ccc(F)cc2F)on1 (stereo not given),i,?,i,i,?,i
Cc1cc(=O)n2nc(N3CCC(C(=O)NCc4ccccc4F)CC3)sc2n1,i,i,i,i,i,i
CC(=O)Nc1cccc(Nc2nc3ccccc3n3c(C)nnc23)c1,nt,2.31µM,nt,nt,2.59µM,nt
O=C(NCc1ccc(Cl)cc1)C(=O)NCC(c1cccnc1)N1CCN(c2ccc(F)cc2)CC1 (stereo not given),11.6µM,8.2µM,?,i,6.51µM,i
O=C(Cc1cc(C(F)(F)F)cc(C(F)(F)F)c1)Nc1c(-c2ccccc2)[nH][nH]c1=O,nt,i,i,i,i,i
Cc1ccc(SCC(=O)OCC(=O)N(CC(C)C)c2c(N)n(Cc3ccccc3)c(=O)[nH]c2=O)cc1C,i,?,i,?,?,i
O=C(NNC(=O)c1cc(-c2ccncc2)nc2ccccc12)c1cccc(Cl)c1,?,i,i,i,i,i
COc1ccc(NS(=O)(=O)c2cccc3cccnc23)cc1Cl,i,21µM,i,i,?,i
CC1CC(C)CN(c2ncc3c(n2)CC(c2ccccc2)CC3=O)C1 (stereo not given),i,10µM,i,i,12µM,i
Cc1nc(Cc2nnc(SC(C)C(=O)Nc3cccc(C#N)c3)o2)cs1 (stereo not given),?,i,i,i,i,i
CC1(C(=O)NS(=O)(=O)c2ccccc2)CCN1C(=O)CC(c1ccccc1)c1ccccc1 (stereo not given),nt,?,i,i,?,i
CCN(C(=O)COC(=O)c1oc2ccc(OC)cc2c1C)C1CCCCC1,i,?,i,i,?,i
COc1ccccc1CCNC(=O)C(=O)NCC(c1ccco1)S(=O)(=O)c1ccc(C)cc1 (stereo not given),nt,?,nt,nt,20.6µM,nt
CCOC(=O)c1cccc(NC(=O)CCc2c(C)nn(-c3ccc(N4CCCCC4)nn3)c2C)c1,nt,23.1µM,nt,nt,?,nt
COc1ccc2[nH]c3c(c2c1)CCN1C(=O)C(CC(=O)NCC24CC5CC(CC(C5)C2)C4)C[C@H](C(=O)N2CCOCC2)[C@@]31CCC1CCCC1 (stereo not given in full),i,?,i,i,?,-62
Cc1ccc2[nH]c(=O)c(CN(Cc3ccco3)S(=O)(=O)c3c(C)ccc4nsnc34)cc2c1,?,?,i,i,?,-58
CC(=O)N1CCCc2cc(S(=O)(=O)N3CCCC(C)C3)ccc21 (stereo not given),?,i,i,i,i,i
Cc1ccc(C(=O)NC2CCN(CC(=O)Nc3ccccc3Cl)CC2)cc1,i,i,i,i,i,i
SMILES,ELG1 DNA repair,DT40 TDP1 no CPT,HT1080 IDH1KD tx,HT1080-NT tox,DT40 TDP1 CPT,IL1B secr inh
COc1ccc(/C=C/C(=O)OCCC(C)C)cc1,nt,i,nt,nt,i,nt
C[C@]12CC[C@@H]3c4ccc(OC(=O)c5ccccc5)cc4CC[C@H]3[C@@H]1CC[C@@H]2O,i,13µM!,i,i,14.6µM!,i
CCCCn1nc(C(=O)NC2CCCCCC2)c2ccccc2c1=O,18µM,13µM,i,i,?,i
Cc1ccccc1Nc1nnc(SCC(=O)Nc2ccccc2[N+](=O)[O-])s1,?,i,i,i,i,i
CCOC(=O)C1C(C(=O)OC)=C(c2ccc(F)cc2)c2ccccc2N1S(=O)(=O)C(F)(F)F (stereo not given),?,?,i,i,?,i
CC(C)CC(c1nnnn1CC1CCCO1)N1CCN(c2cccc(Cl)c2)CC1 (stereo not given),i,16.4µM,i,i,25.9µM,i
COc1cc(/C=N/NC(=O)c2cc(-c3ccccc3)nc3ccccc23)cc(OC)c1O,?,?,i,i,?,i
COc1ccc(OCCNC(=O)C2(C)CCN2Cc2ccc(SC)cc2)cc1 (stereo not given),nt,16µM,i,i,?,i
COC(=O)C1=C(CSCc2ccccc2)NC(=O)NC1c1cc(C)ccc1C (stereo not given),i,?,i,i,?,i
CCOC(=O)c1c(CN(CC)CC)n(-c2ccccc2)c2ccc(O)cc12,i,?,i,i,?,-60
